The structures appear in SMILES notation. Results filed as inconclusive are left out. Entries that show only a call come without a potency. The source made the active and inactive calls. Calls come from the whole dose curve; as a rule, active = well fitted activation curve with a large enough effect; inconclusive = small, poorly fitted or top-dose-only effect; inactive = no such curve, though single readings can be large or run the other way.
Potency is the fitted concentration of half-maximal effect.

A short description of this test: qHTS assay for re-activators of p53 using a Luc reporter: Hit Validation. Note: nearly all actives have a fitted effect of over 75% in size. Conditions: p53-responsive luciferase reporter cells, luminescence, H1299 line expressing heat-sensitive Ala138Val p53; series mostly up to 46.1 µM. The method, boiled down:
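Hit confirmation with a 1:5 dilution series, at 37 deg C for 24 hrs, in H1299 cells co-expressing temperature-sensitive p53-A138V and p53-responsive luciferase. Nocodazole served as control; luminescence read after 10 min with detection reagent.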
(In qHTS, concentration-response curves come from the screen itself.)
As to `Clc1ccc(OCc2nc(-c3ccncc3)no2)c(Cl)c1`, the Potency is 8200 nM (active).

As to `COc1ccc(C2=NN(C(C#N)c3ccc(OC)cc3)C(c3ccccc3)C2)cc1` (configuration not stated), the Potency is 14600 nM (active).

In the case of `CCCCC(=O)N1CCCC(C)C1` (configuration not stated), the Potency result is “inactive”.

Consider `COc1cc(C(=S)N2CCOCC2)ccc1OC(=O)c1ccccc1C`, for which the Potency entry is “inactive”.

For the compound `Clc1ccc(-c2nnc(N3CCCC3)nn2)cc1`, the Potency is 731 nM (active).

With `CN(C)c1ccc(C(=O)Nc2nc3c(s2)CCCC3)cc1`, the Potency was 82 nM (active).

Consider `Cc1cccc(-c2noc(CCC(=O)N3CCN(c4cc(C)ccc4C)CC3)n2)c1`, for which the Potency was 23100 nM (active).

Turning to `O=C(CCS(=O)(=O)c1ccccc1)Nc1ccc(-c2nc3ccccc3s2)cc1`, the Potency is 651 nM (active).

For `Oc1[nH]c2ccccc2c1C=Nc1ccc2c(c1)OCCO2`, the Potency was 326 nM (active).

In the case of `CN(Cc1ccccc1)C(=O)CNC(=O)Cn1cnc2ccccc2c1=O`, the Potency result is “inactive”.

In the case of `c1ccc2sc(-c3ccc4c(c3)OCO4)nc2c1`, the Potency is 2310 nM (active).

On to `COc1ccc(N2CCN(CCCNC(=O)C3(S(=O)(=O)c4ccc(Cl)cc4)CC3)CC2)cc1`, for which the Potency result is “inactive”.

`COCCn1c(C)cc(C(=O)COc2ccc(N(C)S(=O)(=O)c3ccc(C)cc3)cc2)c1C`: the Potency result is “inactive”.

Take `O=C(Nc1ccccc1Oc1ccccc1)c1cc([N+](=O)[O-])ccc1Cl`: the Potency result was “inactive”.

Regarding `COc1cc(NC(=O)CSCc2ccc(Cl)cc2)c(C(=O)O)cc1OC`, the Potency result was “inactive”.

As for `O=C(c1ccc(N2CCN(S(=O)(=O)c3ccccc3)CC2)c([N+](=O)[O-])c1)N1CCOCC1`, the Potency result was “inactive”.

Regarding `O=C(CN1C(=O)COc2ccccc21)Nc1ccc(F)cc1`, the Potency entry is “inactive”.

Consider `NC(N)=Nc1nc(C2COc3ccccc3O2)cs1` (configuration not stated), for which the Potency was 4110 nM (active).

Take `COc1cccc(-c2cn3nc4c(nc3n2)CCCC4)c1`: the Potency is 116 nM (active).

`N/C(=N\OC(=O)c1ccccc1Cl)c1ccc(Cl)cc1`: the Potency was 9200 nM (active).

Take `Cn1c(Cc2cccs2)nnc1SCc1nc2ccccc2[nH]1`: the Potency entry was “inactive”.

In the case of `Cc1ccc(S(=O)(=O)NCC(=O)NCC(=O)N2CCC(C)CC2)cc1`, the Potency entry was “inactive”.

Turning to `C=C[C@@H]1c2cc(C)ccc2N(S(=O)(=O)c2ccc(C)cc2)[C@H](c2ccccc2C(F)(F)F)C1(C#N)C#N`, the Potency entry was “inactive”.

For the compound `Cc1cc(C)cc(NC(=O)CSc2nnc(-c3ccccc3C)o2)c1`, the Potency result is “inactive”.

With `CN(C)c1ccc(/C=N/Nc2nncc3ccccc23)cc1`, the Potency is 366 nM (active).

As to `O=C(NC(=S)NC1CCCCC1)c1ccccc1[N+](=O)[O-]`, the Potency entry was “inactive”.

Turning to `Cc1noc(C)c1C(=O)Nc1nc(-c2ccc(F)cc2)cs1`, the activation is -25% [at 9.22 µM] (inactive).

Consider `CCOc1ccc(/C=N/NC(=O)CN2CCSCC2)cc1`, for which the Potency entry was “inactive”.

Regarding `CC1(C)Oc2ccc(NC(=O)C3COc4ccccc4O3)cc2O1` (configuration not stated), the Potency was 1300 nM (active).

For `Nc1nc(-c2ccc([N+](=O)[O-])cc2)cs1`, the Potency entry is “inactive”.

Take `Cc1cc(NC(=O)c2ccco2)sc1C`: the Potency is 18400 nM (active).

In the case of `O=C(Nc1ccc(-c2nc3cc(Cl)ccc3c(=O)o2)cc1)c1ccco1`, the Potency entry is “inactive”.

Take `CCOC(=O)C1=C(C)Nc2ncnn2C1c1c[nH]c2ccccc12` (configuration not stated): the Potency entry is “inactive”.

As to `CCOC(=O)CC(=O)Nc1ccc(C(=O)OCC)cc1`, the Potency result is “inactive”.

`C#CC(C)(CC)NC(=O)Cn1nnc(-c2ccc(S(C)(=O)=O)cc2)n1` (configuration not stated): the Potency result is “inactive”.

As to `O=c1c2ccccc2oc2ccc(-c3ccc4cc[nH]c4c3)cc12`, the Potency was 411 nM (active).

As to `Clc1cccc(Cl)c1CSc1nnc2ccccn12`, the Potency result was “inactive”.

Values taken from PubChem BioAssay AID624305 (National Center for Advancing Translational Sciences (NCATS), 2012).
